Experiment [1] is described as follows: ATG_GLI_CIS: Attagene CIS-FACTORIAL HepG2 Assay for human Zinc Finger Protein GLI1 (AID 2282945). As to conditions: HepG2, Attagene cis-factorial reporter mRNA, GLI element; actives raise or lower the signal. The essentials: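 Bidirectional curve fits relative to DMSO, using reporter mRNA levels from RT-PCR plus capillary electrophoresis. Cells were HepG2 transiently carrying cis-regulated reporter constructs, harvested 24 h after dosing.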

The nature of experiment [2]: ATG_GRE_CIS: Attagene CIS-FACTORIAL HepG2 Assay for human Glucocorticoid Response Elements (GRE) (AID 2282947). As to conditions: HepG2 GRE cis-reporter, Attagene multiplex mRNA; actives raise or lower the signal. The essentials: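 Multiplexed cis-reporter mRNA induction, HepG2, 24 h post-dose. RT-PCR, FAM-labelled, HpaI-digested amplicons by CE. Bidirectional fit vs DMSO.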

Experiment [3] can be described thus: ATG_ISRE_CIS: Attagene CIS-FACTORIAL HepG2 Assay for human Interferon Regulatory Factor 1 (IRF1) binding to an Interferon-Stimulated Response Element (ISRE) (AID 2282948). As to conditions: HepG2 ISRE cis-reporter (Attagene), mRNA transcription readout; actives raise or lower the signal. The essentials: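 Endogenous transcription factor activity read as reporter transcript abundance via RT-PCR and capillary electrophoresis. HepG2 cells transiently transfected, 24 h chemical exposure. Gain or loss fitted against DMSO baseline.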

Experiment [4] in a line: ATG_M_32_CIS: Attagene CIS-FACTORIAL HepG2 Assay for M32 Transcription Factor (Internal Marker) (AID 2282949).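 Further: background control marker of the multiplexed CIS panel rather than a real target.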 As to conditions: HepG2 Attagene cis-factorial M32 reporter, mRNA; actives raise or lower the signal. The essentials: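 Using DMSO as baseline, bidirectional curve fits were applied to reporter mRNA signals. These came from transiently transfected HepG2 cells exposed for 24 h, with RNA analysed by RT-PCR, FAM primer extension, HpaI digestion and CE.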

Experiment [5] addresses Hypoxia-inducible factor 1-alpha (Homo sapiens) (UniProt Q16665). Nature of the experiment: ATG_HIF1a_CIS: Attagene CIS-FACTORIAL HepG2 Assay for human Hypoxia Inducible Factor 1 (HIF1A) (AID 2282951). As to conditions: HepG2 Attagene cis-factorial HIF1a reporter transcription; actives raise or lower the signal. The essentials: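 Endogenous-TF cis reporter readout, human HepG2 cells, 24 h incubation; mRNA detected via RT-PCR and capillary electrophoresis fluorescence; DMSO-normalised bidirectional fitting.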

Experiment [6] has as its target Hepatocyte nuclear factor 6 (Homo sapiens) (UniProt Q9UBC0). Nature of the experiment: ATG_HNF6_CIS: Attagene CIS-FACTORIAL HepG2 Assay for human Hepatocyte Nuclear Factor 6 (HNF6) (AID 2282952). As to conditions: HepG2 Attagene cis-factorial HNF6 reporter transcription; actives raise or lower the signal. The essentials: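 Using cis-element reporters in HepG2 liver cells, the assay tracks endogenous factor-driven transcription 24 h post-dosing. Signal comes from 6-FAM-labelled, HpaI-digested RT-PCR fragments, with gain or loss scored against DMSO.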

A short description of experiment [7]: ATG_MRE_CIS: Attagene CIS-FACTORIAL HepG2 Assay for human Metal Responsive Element (MRE) (AID 2282954). As to conditions: HepG2 MRE cis-reporter transcription, Attagene multiplex; actives raise or lower the signal. The essentials: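 Multiplexed cis-reporter assay in human HepG2 liver cells, 24 h incubation with test chemical. Reporter transcripts measured by RT-PCR and capillary electrophoresis; values from bidirectional curve fitting versus DMSO.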

Experiment [8] addresses Paired box protein Pax-6 (Homo sapiens) (UniProt P26367). The experiment in a line: ATG_Pax6_CIS: Attagene CIS-FACTORIAL HepG2 Assay for human Paired Box 6 (PAX6) (AID 2282956). The following applies: HepG2 CIS-FACTORIAL PAX6 reporter transcription, RNA readout; actives raise or lower the signal. The essentials: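 Read-out is reporter transcript level, measured by RT-PCR with fluorescent primer extension and capillary electrophoresis after 24 h dosing of transfected HepG2 cells. Activity in either direction fitted relative to DMSO control.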

The nature of experiment [9]: ATG_PXRE_CIS: Attagene CIS-FACTORIAL HepG2 Assay for human Pregnane X Receptor Element (PXRE) (AID 2282957). The following applies: HepG2 Attagene CIS-FACTORIAL PXRE reporter, mRNA; actives raise or lower the signal. The essentials:
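Using HepG2 transfected with multiple reporter transcription units, endogenous factor-driven transcription was scored as reporter mRNA after 24 h exposure.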

A short description of experiment [10]: ATG_PPRE_CIS: Attagene CIS-FACTORIAL HepG2 Assay for human Peroxisome Proliferator-activated Response Element (PPRE) (AID 2282958). As to conditions: HepG2 PPRE cis-element reporter, Attagene transcription factor profiling; actives raise or lower the signal. The essentials:
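After human HepG2 hepatoma cells were transiently transfected with cis-promoter reporter constructs, they were exposed to test chemicals for 24 hours. Reporter RNA was then reverse-transcribed, PCR-amplified, FAM-labeled, HpaI-digested and quantified by capillary electrophoresis.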

Experiment [11] in a line: ATG_RORE_CIS: Attagene CIS-FACTORIAL HepG2 Assay for human RAR-related Orphan Receptor Element (RORE) (AID 2282959). The following applies: HepG2 Attagene cis-factorial RORE reporter, mRNA; actives raise or lower the signal. The essentials:
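Measured here: transcript induction of a cis-regulated reporter in HepG2 cells transiently transfected via FuGene 6. After 24 h, RNA was processed by RT-PCR and fluorescent capillary electrophoresis; DMSO defined baseline activity.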

Experiment [12] can be described thus: ATG_Sox_CIS: Attagene CIS-FACTORIAL HepG2 Assay for human SRY-box transcription factor (SOX) (AID 2282960). As to conditions: HepG2 Attagene cis-factorial SOX reporter, mRNA; actives raise or lower the signal. The essentials:
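Using transiently transfected HepG2 cells, reporter transcription driven by cis elements was assessed 24 h after dosing. Signal was fluorescence of capillary-separated RT-PCR products, with DMSO defining baseline activity.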

Experiment [13] deals with Transcription factor Sp1 (Homo sapiens) (UniProt P08047). The experiment in a line: ATG_Sp1_CIS: Attagene CIS-FACTORIAL HepG2 Assay for human Specificity Protein 1 (Sp1) (AID 2282961). The following applies: HepG2 Sp1 cis-reporter transcription, actives raise or lower the signal. The essentials:
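After transient transfection of HepG2 cells with cis-promoter reporter units and 24 h chemical treatment, reporter transcripts were quantified by RT-PCR and capillary electrophoresis fluorescence. Gain- and loss-of-signal fitted against DMSO.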

A short description of experiment [14]: ATG_SREBP_CIS: Attagene CIS-FACTORIAL HepG2 Assay for human Sterol Regulatory Element Binding (SREBP) (AID 2282962). As to conditions: HepG2 Attagene cis-factorial SREBP reporter, mRNA; actives raise or lower the signal. The essentials:
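Endogenous SREBP activity read as cis-element-driven reporter transcript in transiently transfected HepG2, 24 h post-dosing; quantified via RT-PCR plus capillary electrophoresis of fluorescent fragments. Gain or loss of signal fitted relative to DMSO baseline.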

Experiment [15] has as its target Heat shock factor protein 1 (Homo sapiens) (UniProt Q00613). Nature of the experiment: ATG_HSE_CIS: Attagene CIS-FACTORIAL HepG2 Assay for human Heat Shock Transcription Factor 1 (HSE) (AID 2282953). As to conditions: HepG2 HSE cis-reporter, Attagene RNA transcription; actives raise or lower the signal. The essentials:
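After a 24 h incubation with test chemical, transfected HepG2 cells were harvested for RNA; reporter transcripts were measured by RT-PCR and capillary electrophoresis. Values reflect gain or loss of signal relative to DMSO.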

Experiment [16] can be described thus: ATG_PBREM_CIS: Attagene CIS-FACTORIAL HepG2 Assay for human Phenobarbital-responsive Enhancer Module (PBREM) (AID 2282955). As to conditions: HepG2 PBREM cis-reporter, Attagene multiplexed transcription; actives raise or lower the signal. The essentials:
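Readout: reporter mRNA, fluorescent RT-PCR fragments separated by capillary electrophoresis. System: HepG2 transiently transfected with cis-regulated reporter units. Exposure: 24 h. Analysis: bidirectional, DMSO baseline.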

Experiment [17] in a line: ATG_TA_CIS: Attagene CIS-FACTORIAL HepG2 Assay for human TA Basal Promoter (AID 2282964). The following applies: HepG2 Attagene CIS-factorial TA basal promoter reporter; actives raise or lower the signal. The essentials:
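Multiplexed mRNA reporter assay, HepG2, 24 h. Reporter cDNA amplified, 6-FAM primer-extended, HpaI-cut, CE-sized; DMSO = negative control and baseline.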

Experiment [18] concerns the target Bile acid receptor (Homo sapiens) (UniProt Q96RI1). The experiment in a line: ATG_IR1_CIS: Attagene CIS-FACTORIAL HepG2 Assay for human Nuclear Receptor Subfamily 1 Group H Member 4 (NR1H4), IR1 submotif (AID 2282946). The following applies: IR1 reporter transcription, actives raise or lower the signal. The essentials: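 HepG2 cells transiently transfected with multiplexed cis-element reporter units read endogenous transcription factor activity. After 24 h compound exposure, reporter mRNA was quantified by RT-PCR, fluorescent labelling, HpaI digestion and capillary electrophoresis; bidirectional fitting versus DMSO baseline.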

The nature of experiment [19]: ATG_M_06_CIS: Attagene CIS-FACTORIAL HepG2 Assay for M06 Transcription Factor (Internal Marker) (AID 2282950). The following applies: HepG2 Attagene CIS-FACTORIAL M06 internal marker reporter; actives raise or lower the signal. The essentials:
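Fluorescence-labelled RT-PCR products from cis-promoter reporter units, cut with HpaI and resolved by capillary electrophoresis, give the signal. Cells are human HepG2, dosed for 24 h. Serves as background control, fitted relative to DMSO.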

Where “and” joins values, the source holds several entries; their conditions need not be identical. Equal entries are not always repeated. The source holds several records for some structures; these can differ, active in one and inactive in another. Calls of active or inactive are those of the source. How the source made its calls: active means hit-call score of the fitted dose curve at least 0.9, where 1 is the maximum; inactive means score below 0.9.

Hypoxia-inducible factor 1-alpha (Homo sapiens), sequence (Q16665 whole entry, looked up): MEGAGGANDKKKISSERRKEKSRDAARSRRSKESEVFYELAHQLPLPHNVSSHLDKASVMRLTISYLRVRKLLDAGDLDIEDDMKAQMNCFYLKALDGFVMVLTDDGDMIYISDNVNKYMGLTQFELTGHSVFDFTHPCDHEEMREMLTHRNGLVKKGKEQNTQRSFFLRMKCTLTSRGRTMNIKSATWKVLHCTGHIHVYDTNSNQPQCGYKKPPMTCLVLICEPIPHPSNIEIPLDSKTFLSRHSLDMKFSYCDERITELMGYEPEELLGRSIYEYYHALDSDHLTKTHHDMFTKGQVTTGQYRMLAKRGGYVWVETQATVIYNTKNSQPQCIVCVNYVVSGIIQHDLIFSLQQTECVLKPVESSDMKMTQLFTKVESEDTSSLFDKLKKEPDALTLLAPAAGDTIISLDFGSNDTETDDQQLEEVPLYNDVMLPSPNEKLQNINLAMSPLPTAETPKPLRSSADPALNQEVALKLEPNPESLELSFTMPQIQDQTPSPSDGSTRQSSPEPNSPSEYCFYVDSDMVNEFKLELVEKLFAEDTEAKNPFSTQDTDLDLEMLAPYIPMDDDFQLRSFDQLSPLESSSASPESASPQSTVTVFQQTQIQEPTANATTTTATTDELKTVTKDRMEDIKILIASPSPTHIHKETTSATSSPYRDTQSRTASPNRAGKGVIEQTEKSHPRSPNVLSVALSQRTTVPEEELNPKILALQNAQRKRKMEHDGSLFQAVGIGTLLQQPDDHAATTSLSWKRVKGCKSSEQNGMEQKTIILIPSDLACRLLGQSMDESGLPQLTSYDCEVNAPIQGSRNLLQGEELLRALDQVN
Hepatocyte nuclear factor 6 (Homo sapiens), sequence (Q9UBC0 whole entry, looked up, the tested form may be a part): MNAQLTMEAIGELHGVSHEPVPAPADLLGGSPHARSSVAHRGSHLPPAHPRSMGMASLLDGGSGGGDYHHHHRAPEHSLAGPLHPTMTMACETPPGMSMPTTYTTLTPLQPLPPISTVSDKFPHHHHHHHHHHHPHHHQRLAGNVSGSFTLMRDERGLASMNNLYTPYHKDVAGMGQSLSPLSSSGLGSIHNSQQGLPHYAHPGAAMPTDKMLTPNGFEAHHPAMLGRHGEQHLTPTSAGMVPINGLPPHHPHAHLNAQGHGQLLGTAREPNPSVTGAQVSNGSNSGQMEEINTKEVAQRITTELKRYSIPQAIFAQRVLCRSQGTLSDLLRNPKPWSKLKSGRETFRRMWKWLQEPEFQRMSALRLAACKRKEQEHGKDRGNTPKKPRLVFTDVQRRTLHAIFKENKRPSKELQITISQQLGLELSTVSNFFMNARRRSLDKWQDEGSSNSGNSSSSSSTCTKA
Paired box protein Pax-6 (Homo sapiens), sequence (P26367 whole entry, looked up): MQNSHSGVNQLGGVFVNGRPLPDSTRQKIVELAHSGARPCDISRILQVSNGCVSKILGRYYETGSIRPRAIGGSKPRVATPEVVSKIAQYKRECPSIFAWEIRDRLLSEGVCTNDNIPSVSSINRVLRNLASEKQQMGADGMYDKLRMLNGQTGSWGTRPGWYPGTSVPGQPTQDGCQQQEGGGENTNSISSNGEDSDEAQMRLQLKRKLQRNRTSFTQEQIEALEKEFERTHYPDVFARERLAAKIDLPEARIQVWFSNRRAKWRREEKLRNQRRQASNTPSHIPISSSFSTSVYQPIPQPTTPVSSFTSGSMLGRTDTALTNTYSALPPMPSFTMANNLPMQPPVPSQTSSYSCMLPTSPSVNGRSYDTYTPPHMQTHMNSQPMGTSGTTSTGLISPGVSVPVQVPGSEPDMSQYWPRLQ
Heat shock factor protein 1 (Homo sapiens), sequence (Q00613 whole entry, looked up): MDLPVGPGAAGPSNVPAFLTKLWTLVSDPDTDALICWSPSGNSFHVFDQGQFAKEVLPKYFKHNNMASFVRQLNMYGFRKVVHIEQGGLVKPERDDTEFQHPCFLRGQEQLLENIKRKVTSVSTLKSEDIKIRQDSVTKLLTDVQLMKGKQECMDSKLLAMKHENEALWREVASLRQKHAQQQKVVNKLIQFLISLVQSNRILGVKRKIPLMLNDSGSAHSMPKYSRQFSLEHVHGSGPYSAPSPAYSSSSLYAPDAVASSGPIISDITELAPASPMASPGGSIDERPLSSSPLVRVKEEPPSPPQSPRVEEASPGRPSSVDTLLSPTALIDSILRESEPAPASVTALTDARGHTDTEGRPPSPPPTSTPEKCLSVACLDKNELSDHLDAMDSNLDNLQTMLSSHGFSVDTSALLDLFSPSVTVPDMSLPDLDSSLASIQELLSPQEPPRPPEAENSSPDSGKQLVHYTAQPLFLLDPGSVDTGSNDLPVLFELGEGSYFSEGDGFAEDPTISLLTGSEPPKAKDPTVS
Transcription factor Sp1 (Homo sapiens), sequence (P08047 whole entry, looked up): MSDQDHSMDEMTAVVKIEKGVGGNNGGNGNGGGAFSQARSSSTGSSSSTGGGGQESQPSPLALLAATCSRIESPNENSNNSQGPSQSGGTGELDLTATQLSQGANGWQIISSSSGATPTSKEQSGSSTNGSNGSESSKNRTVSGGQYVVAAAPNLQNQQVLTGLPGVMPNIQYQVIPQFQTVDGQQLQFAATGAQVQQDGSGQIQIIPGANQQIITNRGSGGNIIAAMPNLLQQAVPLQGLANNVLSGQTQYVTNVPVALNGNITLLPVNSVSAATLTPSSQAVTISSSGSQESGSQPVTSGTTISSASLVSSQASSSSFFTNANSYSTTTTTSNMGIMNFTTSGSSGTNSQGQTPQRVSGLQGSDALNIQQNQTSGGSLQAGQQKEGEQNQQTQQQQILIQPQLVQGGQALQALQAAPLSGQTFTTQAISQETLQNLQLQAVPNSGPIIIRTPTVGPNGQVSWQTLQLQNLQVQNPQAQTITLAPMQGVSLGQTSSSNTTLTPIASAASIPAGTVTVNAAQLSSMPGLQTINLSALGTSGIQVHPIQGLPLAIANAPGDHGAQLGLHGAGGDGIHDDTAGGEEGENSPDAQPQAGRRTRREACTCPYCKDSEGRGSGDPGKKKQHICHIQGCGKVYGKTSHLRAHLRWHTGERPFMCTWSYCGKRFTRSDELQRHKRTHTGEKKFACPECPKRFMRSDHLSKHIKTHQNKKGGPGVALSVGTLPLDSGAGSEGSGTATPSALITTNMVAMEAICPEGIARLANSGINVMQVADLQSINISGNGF
Bile acid receptor (Homo sapiens), sequence (Q96RI1 whole entry, looked up): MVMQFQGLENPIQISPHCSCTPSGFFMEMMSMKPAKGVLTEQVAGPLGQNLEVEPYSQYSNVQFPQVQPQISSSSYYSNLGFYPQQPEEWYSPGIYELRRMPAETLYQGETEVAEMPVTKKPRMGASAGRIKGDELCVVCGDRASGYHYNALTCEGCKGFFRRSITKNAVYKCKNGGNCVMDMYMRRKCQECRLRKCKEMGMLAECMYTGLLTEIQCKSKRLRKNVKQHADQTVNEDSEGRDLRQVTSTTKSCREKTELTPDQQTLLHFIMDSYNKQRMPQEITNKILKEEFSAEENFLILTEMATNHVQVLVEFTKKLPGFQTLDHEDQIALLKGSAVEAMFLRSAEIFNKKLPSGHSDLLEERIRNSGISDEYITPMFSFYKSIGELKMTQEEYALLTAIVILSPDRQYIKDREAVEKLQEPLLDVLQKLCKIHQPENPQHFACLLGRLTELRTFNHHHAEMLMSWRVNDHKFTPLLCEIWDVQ

On to `CCC(C)Nc1c([N+](=O)[O-])cc(C(C)(C)C)cc1[N+](=O)[O-]` (centres undefined), for which the compound was called inactive in experiment [1], in [2], in experiment [3], in experiment [4], in [5] and in [6]. Besides, the call in [8], in experiment [10], in experiment [12], in experiment [13] and in experiment [14] was inactive. In addition, the AC50 was 31.6 µM (active) in experiment [7], 3.43 µM (active) in experiment [9] and 24.1 µM (active) in [11].

For `CC1(C)C(C=C(Cl)Cl)C1C(=O)OC(C#N)c1ccc(F)c(Oc2ccccc2)c1` (centres undefined), the call in experiment [1], in [2], in [3], in experiment [4], in [5] and in experiment [6] was inactive. Moreover, the compound was called inactive in experiment [15], in experiment [7], in experiment [16], in experiment [8], in [11] and in experiment [12]. For the same compound, the outcome in experiment [13], in experiment [14] and in experiment [17] was inactive. Besides, the concentration at half-maximal activity (AC50) is 2.93 µM (active) in [9] and 8.12 µM (active) in experiment [10].

With `O=C(O)C(F)(F)C(F)(F)C(F)(F)C(F)(F)C(F)(F)C(F)(F)C(F)(F)F`, the outcome in experiment [1], in experiment [3], in experiment [4], in experiment [5], in experiment [6] and in experiment [7] was inactive. Further, the call in [8], in experiment [9], in experiment [12], in experiment [13], in experiment [14] and in [17] was inactive. In addition, in experiment [9], the half-maximal activity concentration (AC50) is 34.1 µM (active) and 41 µM (active) and 41.5 µM (active).

Take `Cc1[nH]c(=O)n(C(C)(C)C)c(=O)c1Cl`: the call in experiment [1], in experiment [18], in experiment [3], in [4], in experiment [5] and in experiment [6] was inactive. Also, the compound was classed as inactive in experiment [15], in experiment [8], in experiment [9], in [11], in experiment [12] and in experiment [14]. For the same compound, the AC50 in [7] was 50 µM (active); in [16] it was 80.8 µM (active); in [13], 50 µM (active).

As for `COP(=S)(OC)Oc1ccc([N+](=O)[O-])cc1`, the outcome in experiment [1], in [18], in [3], in experiment [4], in [5] and in [6] was inactive. In addition, the outcome in experiment [15], in experiment [7], in [16], in [8], in [9] and in [10] was inactive. The compound was called inactive in experiment [11], in [12], in experiment [13] and in experiment [14].

For the compound `[2H]C1([2H])[n+]2ccccc2-c2cccc[n+]2C1([2H])[2H]`, the compound was classed as inactive in [1], in experiment [2], in experiment [3], in experiment [4], in experiment [19] and in experiment [5]. Besides, the compound was classed as inactive in experiment [6], in experiment [15], in experiment [7], in [16], in experiment [8] and in experiment [10]. The call in [11], in experiment [12] and in [13] was inactive. Further, the values for the AC50 in [9] and in experiment [14] were 18.6 µM (active) and 13.3 µM (active), respectively.

For the compound `CNC(=O)Oc1ccccc1OC(C)C`, the result in experiment [1], in experiment [2], in experiment [3], in [4], in experiment [5] and in experiment [6] was inactive. Moreover, the call in experiment [15], in experiment [7], in experiment [16], in [8], in experiment [9] and in [10] was inactive. The result in experiment [11], in experiment [12], in [13], in experiment [14] and in [17] was inactive.

As usually defined, the AC50 is the concentration giving half of the maximal activity seen.

The values are drawn from PubChem BioAssay (EPA / NIEHS).
